# In PubChem BioAssay (NCATS):
# Inconclusive results are not listed. Entries that show only a call come without a potency. The source made the active and inactive calls. Calls come from the whole dose curve; as a rule, active = well fitted inhibition curve with a large enough effect; inconclusive = small, poorly fitted or top-dose-only effect; inactive = flat fitted curve, though single readings scatter.
# Assay: Cytometry Cell-Based qHTS for Inhibitors of the mTORC1 Signaling Pathway in MEF cells (AID 2668)
# Settings: mTORC1 pathway readout; series mostly up to 38.3 µM
# Text: NIH Molecular Libraries Probe Production Centers Network [MLPCN]
# NIH Chemical Genomics Center [NCGC]
# Assay Submitter (PI): Blenis, John; Hoffman, Greg; Harvard University
# NCGC Assay Overview: The mammalian target of rapamycin (mTOR) is an intracellular serine/threonine kinase Aberrant regulation of mTOR signaling plays a causative role in a number of human diseases, including cancer, benign tumors such as lymphangioleiomyomatosis (LAM) and Tuberous Sclerosis Complex (TSC), and metabolic diseases such as diabetes and obesity. This project aims to identify inhibitors of ribosomal protein S6 (rpS6) phosphorylation. The phosphorylation of rpS6 is a key event downstream of mTOR activation. The assay uses a phospho-specific antibody of phospho-rpS6 to detect inhibitors of mTOR activation. Mutations in the Tsc1 and Tsc2 genes are the underlying genetic lesions responsible for TSC, causing constitutive activation of the mTORC1 pathway and leading to profound effects on cell metabolism. Aberrant metabolism in cancer has recently received significant attention as a target to develop therapeutic agents in the treatment of cancer.1 As Tsc2-/- cells have lost the ability to respond to energy and growth factor deprivation, these cells are unable to properly down regulate cellular biosynthetic processes in response to metabolic stress, and are thus extremely sensitive to glucose deprivation-induced death.2 A central goal of this project is to explore the unique cell survival and metabolic properties of cells with Tsc1 or Tsc2 by screening for compounds that selectively target the Tsc2-/- MEFs by screening both Tsc2-/- and WT MEF cell lines. We hope to better understand these aspects of TSC physiology in order to exploit them for therapeutic benefit.
# NCGC Acumen Assay Protocol:
# For quantitative high throughput analysis of mTORC1 signaling, we developed a cell-based assay for immuno-fluorescence based detection of rpS6 phosphorylation on the Acumen Explorer that will be used a platform for the primary small molecule screen. Mouse embryonic fibroblasts (MEFs) are cultured in 1536-well plates using DMEM + 10% FBS. Twenty-four hrs after plating, test compounds (solubilized in DMSO) are delivered and incubated with the cells for 24 hrs at 37 degree Celsius. Following the incubation, media with compound is aspirated and the cells are fixed in 4% paraformaldehyde (PFA) containing PBS + 0.2% TX-100. Next, PFA is aspirated, cells are washed two times with PBS plus 0.2% TX-100 and the cells are blocked for 1 hr at room temperature (blocking buffer: LiCOR Blocking Buffer plus 0.2% TX-100). This is followed by aspiration and staining with Alexa-488 conjugated-phospho-rpS6 Ser235/236 antibody for 2 hours at room temperature (Cell Signaling Technology # 4803, 1:50 dilution in blocking buffer). Cells are washed two times with PBS plus 0.2% TX-100, and stained with 10 uM propidium iodide (PI) for 20-25 minutes for cell number measurement (1:500 dilution of Hoescht staining is also added for IN Cell imaging). The plates are scanned on the Acumen Explorer laser scanning instrument (TTP Labtech) using the 488nm laser for simultaneous excitation of the Alexa-488 and PI. The fluorescence emission from the Alexa-488 conjugated rpS6 phospho-235/236 antibody staining is selected using a […] band pass filter. Fluorescence emission from the PI stain is selected using a 575-640 nm band pass filter. The normalized phospho-S6 staining is calculated as the ratio of the integrated Alexa 488 intensity divided by the integrated PI intensity for the single concentration rapamycin control (7.5 nM) and DMSO columns. […] Inhibition of the pathway is defined based on the normalized phospho-S6 intensity in rapamycin treated cells. […]
# Potency is the fitted concentration of half-maximal effect.
row,SMILES,Potency
1,Cc1ccc(=O)n(-c2ccccc2)c1,inactive
2,O=C(CCCN1CCC(O)(c2cccc(C(F)(F)F)c2)CC1)c1ccc(F)cc1,13.1 µM (active)
3,CC(N=C(NC#N)Nc1ccncc1)C(C)(C)C (stereo not given),inactive
4,CC1=NS(=O)(=O)c2cc(Cl)ccc2N1,inactive
5,CNCCC(Oc1ccccc1OC)c1ccccc1 (stereo not given),inactive
6,CN(C)C/C=C(/c1ccc(Br)cc1)c1cccnc1,inactive
7,COc1ccc([C@@H]2Sc3ccccc3N(CCN(C)C)C(=O)[C@@H]2OC(C)=O)cc1,inactive
8,Cc1nc2ccccn2c(=O)c1CCN1CCC(C(=O)c2ccc(F)cc2)CC1,inactive
9,CCN1CCc2nc(N)oc2CC1,inactive
10,CCO/C([O-])=N/c1c[n+](N2CCOCC2)no1,inactive
11,CC(C)[N+](C)(CCOC(=O)C1c2ccccc2Oc2ccccc21)C(C)C,inactive
12,CC(C(=O)O)c1ccc(CC2CCCC2=O)cc1 (stereo not given),inactive
13,C[n+]1cc2c3c(ccc2c2ccc4cc5c(cc4c21)OCO5)OCO3,inactive
14,O=C1CC2(CCCC2)CC(=O)N1CCCCN1CCN(c2ncccn2)CC1,inactive
15,NC(=O)c1cn(Cc2c(F)cccc2F)nn1,inactive
16,CCc1c(C)[nH]c2c1C(=O)C(CN1CCOCC1)CC2 (stereo not given),inactive
17,C[C@]12C=CC(=O)C=C1CC[C@H]1[C@@H]3C[C@@H](O)[C@](O)(C(=O)CO)[C@@]3(C)C[C@H](O)[C@@]12F,inactive
18,CCCN1C[C@H](CSC)C[C@@H]2c3cccc4[nH]cc(c34)C[C@H]21,inactive
19,CC(C)(C)NCC(O)c1cc(O)cc(O)c1 (stereo not given),inactive
20,CN(C(=O)CCCOc1ccc2[nH]c(=O)ccc2c1)C1CCCCC1,inactive

row,SMILES,Potency
1,CN(C)CC[C@@H](c1ccc(Br)cc1)c1ccccn1,inactive
2,CCN(CC)CC(=O)Nc1c(C)cccc1C,inactive
3,CN(C)CC/C=C1\c2ccccc2COc2ccccc21,inactive
4,CCN(CC)CCOCCOC(=O)C1(c2ccccc2)CCCC1,inactive
5,CN(C)C(=O)Oc1cccc([N+](C)(C)C)c1,inactive
6,COC(=O)[C@H]1[C@H]2C[C@@H]3c4[nH]c5cc(OC)ccc5c4CCN3C[C@H]2C[C@@H](OC(=O)c2cc(OC)c(OC)c(OC)c2)[C@@H]1OC,inactive
7,CCCCNC(=O)NS(=O)(=O)c1ccc(C)cc1,inactive
8,CC(C)(Oc1ccc(CCNC(=O)c2ccc(Cl)cc2)cc1)C(=O)O,inactive
9,c1cnc(N2CCN(Cc3ccc4c(c3)OCO4)CC2)nc1,inactive
10,Cc1nc2c([nH]1)c(=O)n(C)c(=O)n2Cc1ccco1,inactive
11,CCn1nc(C(=O)O)c(=O)c2cc3c(cc21)OCO3,inactive
12,NC/C=C/C(=O)O,inactive
13,NC(=O)c1ncn([C@@H]2O[C@H](CO)[C@@H](O)[C@H]2O)c1O,inactive
14,O=C(O)CCCCCCCC(=O)O,inactive
15,CCN(Cc1ccncc1)C(=O)C(CO)c1ccccc1 (stereo not given),inactive
16,COCCCC/C(=N\OCCN)c1ccc(C(F)(F)F)cc1,inactive
17,CC(=O)[C@@]1(O)CC[C@H]2[C@@H]3CCC4=CC(=O)CC[C@]4(C)[C@H]3CC[C@@]21C,inactive
18,CCCOc1ccccc1-c1nc2n[nH]nc2c(=O)[nH]1,inactive
19,CCCNC(C)C(=O)Nc1ccccc1C (stereo not given),inactive
20,CCN(CC)CCNC(=O)c1cc(S(C)(=O)=O)ccc1OC,inactive
